Data published in PubChem BioAssay AID2625 (National Center for Advancing Translational Sciences (NCATS), 2010).
Inconclusive results are not listed. Calls follow the shape of the dose curve; as a rule, active = well fitted curve in the direction sought with a large enough effect; inconclusive = small, poorly fitted or top-dose-only effect, or effect the other way, or another doubt; inactive = no such curve, though single readings can be large or run the other way.

Molecular target: Pyruvate kinase PKLR (Homo sapiens) (UniProt P30613)
Sequence (P30613 whole entry, looked up): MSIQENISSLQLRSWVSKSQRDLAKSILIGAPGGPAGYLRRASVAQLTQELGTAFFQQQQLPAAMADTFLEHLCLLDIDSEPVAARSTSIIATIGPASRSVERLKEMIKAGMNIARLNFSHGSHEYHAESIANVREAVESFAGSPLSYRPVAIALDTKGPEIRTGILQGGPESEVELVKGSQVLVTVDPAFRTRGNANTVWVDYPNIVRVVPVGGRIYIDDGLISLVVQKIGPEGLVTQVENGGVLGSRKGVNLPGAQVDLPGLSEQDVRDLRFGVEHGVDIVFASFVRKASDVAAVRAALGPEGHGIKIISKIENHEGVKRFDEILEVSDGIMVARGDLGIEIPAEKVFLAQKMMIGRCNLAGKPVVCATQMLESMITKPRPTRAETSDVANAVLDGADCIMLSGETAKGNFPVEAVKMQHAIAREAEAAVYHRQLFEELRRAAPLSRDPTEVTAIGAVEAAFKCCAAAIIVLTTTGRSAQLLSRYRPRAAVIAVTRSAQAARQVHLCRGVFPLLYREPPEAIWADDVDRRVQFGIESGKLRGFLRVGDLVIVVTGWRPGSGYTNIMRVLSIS
Test: Secondary LDH Assay for Activators of Human Liver Pyruvate Kinase: for Probe SAR;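 also: 0% = uninhibited enzyme rate and 100% = full activation by fructose bisphosphate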
Details: purified hPK-L, LDH-coupled NADH fluorescence kinetic; series mostly up to 58.2 µM; activity change, positive = activation: at the top concentration
Text: NIH Chemical Genomics Center [NCGC]
Matthew G. Vander Heiden, M.D., Ph.D. [Harvard Medical School, 77 Avenue Louis Pasteur, Boston, MA 02115]
Human pyruvate kinase liver (hPK-L)enzyme was supplied as a highly purified (>95% pure) preparation from Harvard Medical School and a secondary assay was used to evaluate compounds. This assay couples the formation of pyruvate from hPK-R using lactate dehydrogenase (LDH) and NADH. The depletion of NADH is followed in a fluorescent-based kinetic assay that follows the formation of pyruvate to lactate, as catalyzed LDH. Pyruvate kinase substrates, PEP and ADP, were present in the assay at 0.1 mM and 4 mM respectively. In this kinetic assay initial rates were determined by following the fluorescence of NADH depletion.
NCGC Assay Protocol Summary:
Three uL of substrate mix (final concentration, 50 mM Tris-Cl pH 8.0, 200 mM KCl, 15 mM MgCl2, 0.1 mM PEP, 4.0 mM ADP, and 0.2 mM NADH) was dispensed into black-solid 1536 well plates. 23 nL of compounds were delivered by a pin tool and 1 uL of enzyme mix (final concentrations, 10 nM hPK-L and 1 uM of LDH) was added. Plates were immediately placed in ViewLux (Perkin Elmer) and NADH fluorescence was determined at 30 second exposure intervals for between 3 and 6 minutes. Data were normalized to the uninhibited and EC100 activation using known activators such as fructose-bis-phosphate.

Activity change, positive = activation, inactive:
O=C1c2ccccc2C(=O)N1c1cccc2cccnc12 -5.42%, O=C1c2ccccc2C(=O)N1c1ccc2ncccc2c1 -8.34%, O=C1CCc2cc(S(=O)(=O)Nc3cccc(Br)c3)ccc2N1 -13.1%, Cc1ccc(NS(=O)(=O)c2ccc(F)cc2)cc1C -14.1%, CCNc1cccc(S(=O)(=O)N2CCN(S(=O)(=O)c3ccc4c(c3)OCCO4)CC2)c1 -8.22%, Cc1cc(NS(=O)(=O)c2ccc3c(c2)CCC(=O)N3)ccc1Cl -14.1%, Cc1ccc(NS(=O)(=O)c2cc3c(cc2F)NC(=O)CC3)cc1C 10.1%, Nc1cccc(S(=O)(=O)N2CCCN(S(=O)(=O)c3ccc4c(c3)OCCO4)CC2)c1 10.9%, Cc1ccc(NS(=O)(=O)c2cc3c(cc2Cl)CCC(=O)N3)cc1Cl 17.9%, Cc1ccc(NS(=O)(=O)c2cc3c(cc2F)NC(=O)CC3)cc1Cl 19.9%, O=C1c2ccccc2C(=O)N1C1CCCCC1 -6.4%, CNc1cc2c(cc1S(=O)(=O)Nc1ccc(C)c(C)c1)CCC(=O)N2 -7.54%, COc1cccc(OC2=NS(=O)(=O)c3ccccc32)c1 9.2%, Cc1ccc(NS(=O)(=O)c2ccc3c(c2)N(C)CCO3)cc1C 0.472%, CN=c1nc(-c2ccccc2)n(-c2ccccc2)s1 9.26%, COc1cc(N2C(=O)c3ccccc3C2=O)c2ncccc2c1 -4.25%, Cc1ccc(N2C(=O)c3ccccc3C2=O)c(C)c1 -9.01%, Cc1ccc(NS(=O)(=O)c2ccc3c(c2)CCC(C)(C)O3)cc1C 5.51%, COc1cccc(NS(=O)(=O)c2ccc3c(c2)CCC(=O)N3)c1 1.38%, O=C1CCc2cc(S(=O)(=O)Nc3ccc4c(c3)CCC4)ccc2N1 -13.7%, Cc1ccc(NS(=O)(=O)c2ccc3c(c2)oc(=O)n3C)cc1C -4.95%, Cc1ccc(NS(=O)(=O)c2ccc3ccccc3c2)cc1C 20.6%, Cc1ccc(N[S+](=O)([O-])c2cc3c(cc2CCc2ccccc2)NC(=O)CO3)cc1C -3.76%, Cc1ccccc1OC1=NS(=O)(=O)c2ccccc21 -2.31%, Cc1nc(-c2ccc(S(=O)(=O)Nc3ccc(C)c(C)c3)s2)cs1 12.5%, O=C1c2ccccc2C(=O)N1c1noc2ccccc12 -17.1%, O=C1c2ccccc2C(=O)N1c1cc(=O)c2ccccc2[nH]1 10.3%, O=C1CCc2cc(S(=O)(=O)Nc3ccc(F)cc3)ccc2N1 -16%, O=C1CCc2cc(S(=O)(=O)Nc3ccc(Cl)cc3)ccc2N1 -12.1%, O=C1c2ccccc2C(=O)N1Cc1ccccn1 3.8%, O=C1c2ccccc2C(=O)N1c1cccc(=O)[nH]1 -7.14%, O=C1CCc2cc(S(=O)(=O)Nc3cccc(C(F)(F)F)c3)ccc2N1 23.7%, Cc1cc(C)n2c(Nc3ccccc3)c(-c3ccc(C)o3)nc2n1 -7.21%, Cc1ccn2c(NC3CCCCC3)c(-c3ccc(C)o3)nc2c1 -7.6%, Cc1ccc(NS(=O)(=O)c2ccc3c(c2)N(C)C(=O)CO3)cc1C -4.36%, CC(C)Nc1cccc(S(=O)(=O)N2CCCN(S(=O)(=O)c3ccc4c(c3)OCCO4)CC2)c1 10.6%, Cc1ccc(N(C)S(=O)(=O)c2ccc3c(c2)CCC(=O)N3)cc1C 7.04%, O=C1CCc2cc(S(=O)(=O)Nc3ccc4c(c3)OCCO4)ccc2N1 2.49%, O=C1CCc2cc([S+](=O)([O-])NC3CCOCC3)ccc2N1 -17.9%, O=C1c2ccccc2C(=O)N1c1ccncc1 16%
